Out of some 340,000 compounds screened, about 1,000 (0.29%) were called active. Only a sample is shown. Entries with a potency or affinity are not part of this list. A number with no mark means an inactive call. No stated cut-off is given here; in the data, inconclusive means inhibition above about 27% without an active follow-up result; inactive means below that.
test: NS1A inhibition, H1N1 influenza, cell based functional assay (AID 504329); conditions: percent inhibition, at 12.5 µM, stronger effect = higher value

| Structure (SMILES) | inhibition |
| --- | --- |
| COc1cccc(CNC(=O)COC(=O)C23CC4CC(CC(Cl)(C4)C2)C3)c1 | -9.8% |
| O=C(CN(Cc1ccccc1Cl)C(=O)c1ccc(CN2CCOCC2)o1)NCc1ccccc1 | 1.95% |
| O=c1c2ccccc2nc(SCCN2CCCCC2)n1CCc1ccccc1 | 6.75% |
| CC/C(C)=N/N1C(=O)c2ccccc2NC1(C)CC (configuration not stated) | 5.09% |
| O=C(CCc1c[nH]c2ccccc12)NCC1CCCO1 (configuration not stated) | -2.9% |
| O=C(Cn1c(-c2ccccc2)noc1=O)Nc1ccc(S(=O)(=O)N2CCOCC2)cc1 | 2.21% |
| O=C(N/N=C/c1ccc(O)cc1)c1ccncc1 | -6.99% |
| Cc1nonc1C(=O)N/N=C/c1ccc(O)c(O)c1 | -5.97% |
| O=C(CNC(=O)c1ccncc1)N/N=C/c1ccc(O)cc1O | 9.53% |
| COc1cccc(/C=N/NC(=O)CNC(=O)c2ccncc2)c1O | 10.4% |
| COc1ccccc1C=NNC(=O)c1ccncc1 | -14.4% |
| O=C(N/N=C/c1ccccc1C(=O)O)c1ccncc1 | -0.84% |
| O=C(N/N=C/c1ccccc1Cl)c1ccncc1 | 2.1% |
| Cc1nonc1C(=O)N/N=C/c1cccc(O)c1 | -4.77% |
| CC(NC(=O)COC(=O)/C=C/c1ccco1)c1ccccc1 (configuration not stated) | -3.74% |
| CCOC(=O)c1ccccc1NC(=O)CSc1nc(N)cc(=O)[nH]1 | -7.55% |
| CN(C)C(=O)c1ccc(NC(=O)COc2cccc(Oc3ccccc3)c2)cc1 | -4.79% |
| CC(C)CCC(C(=O)O)C(C)CC(=O)NC1CCCCC1 (configuration not stated) | 4.04% |
| CCC(C)[C@H](NC(=O)N1CC(=O)Nc2ccccc21)C(=O)N1CCC(C(=O)O)CC1 (some centres not stated) | 1.95% |
| Cc1cccc(N(C(=O)CNC(=O)c2ccco2)C(C(=O)NC2CCCC2)c2ccncc2)c1C (configuration not stated) | 6.68% |
| CCCn1cc(CN2CCC(n3nccc3NC(=O)CCOc3ccccc3)CC2)c(C)n1 | 3.28% |
| CN1CCN(c2ccc(S(=O)(=O)N3CCCCC3)cn2)CC1 | -0.41% |
| O=C(COC(=O)c1cc([N+](=O)[O-])ccc1N1CCOCC1)Nc1ccc(Cl)cc1 | -5.7% |
| Cc1cccc(C)c1C(=O)N[C@@H](Cc1ccccc1)C(=O)O | 2.25% |
| O=C(N/N=C/c1ccccc1O)NC12CC3CC(CC(C3)C1)C2 | -3.3% |
| O=C(NN=Cc1ccccc1O)C1CC1 | -17.2% |
| O=c1[nH]c2cc(Cl)c(Cl)cc2o1 | -8.2% |

Reference: PubChem BioAssay AID504329 (Southern Research Specialized Biocontainment Screening …, 2011)
